KB-V1 cytotox: KB-V1 MDR subline cytotoxicity; 3.4% of 400,000 active; Potency, µM (highest dose often 46.1 µM), actives largely listed as cytotoxic; KB-V1 MDR cells viability, CellTiter-Glo, 72 h; AID 1347076; note: % is set by controls: 0 for no effect and ±100 for the full control effect; nearly all actives have a fitted effect of over 60% in size
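Luminescent ATP read-out (CellTiter-Glo, 10 min) measures survival of drug-selected KB-V1 MDR cells after 72 h, 37 degrees C compound exposure. Medium: phenol-red-free DMEM, 10% FBS. Values from fitted concentration-response curves.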
TGFb SMAD3 inh: inhibitors of TGF-b signaling; HepG2 CAGA-GFP TGF-b/SMAD3 reporter, GFP fluorescence, 18 h; TGF-beta stimulated, 500 pg/mL final; Potency, µM (series often up to 46.1 µM), without a hit: at the highest dose activity, negative = inhibition, hits mostly inhibitors; 1.2% of 410,000 active; AID 588855; note: % is set by controls: 0 for no effect and ±100 for the full control effect; nearly all actives have a fitted effect of over 65% in size
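Inhibition of TGF-beta-driven CAGA-GFP reporter expression in HEPG2 cells is measured by cellular GFP fluorescence after 18 h stimulation with 500 pg/mL recombinant TGF-beta in 1% FBS medium at 37 degrees C.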
HepG2 tox: HepG2 cytotoxicity, counter-screen for TGF-b inhibitors; HepG2 CAGA-GFP viability, ATP luminescence, 18 h; Potency, µM (doses to about 46.1 µM), inactives show at the highest dose activity change, negative = cytotoxicity, most hits filed as cytotoxic; 0.76% of 410,000 active; AID 588856
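HepG2 CAGA-GFP cells (1000/well, DMEM with 1% FBS) received compound, then TGF-beta at 500 pg/mL final, and were incubated 18 hours at 37 degrees C. Viability was read by CellTiter-Glo luminescence. Media-only wells were set as complete cell-killing and DMSO as no toxicity.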
KB-3-1 tox: kills parental KB-3-1 adenocarcinoma cells; 1.4% of 400,000 active; AID 1347075; Potency, µM (series often up to 46.1 µM), actives largely listed as cytotoxic; KB-3-1 viability, CellTiter-Glo ATP luminescence, 72 h; note: % is set by controls: 0 for no effect and ±100 for the full control effect; nearly all actives have a fitted effect of over 60% in size
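Multi-concentration cytotoxicity screen in KB-3-1 cells grown in DMEM lacking phenol red with 10% FBS. After 72 h at 37 °C with compound, ATP-dependent luminescence was recorded.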
ATXN2 expr inh: inhibitors of ATXN2 expression; HEK-293 ATXN2-luciferase reporter, luminescence, 24 h; Potency, µM (titrated, usually from 57 µM), inactives show at the top dose activity change, negative = inhibition, actives largely listed as inhibitors; 0.72% of 360,000 active; AID 1745845; note: % is set by controls: 0 for no effect and ±100 for the full control effect; nearly all actives have a fitted effect of over 55% in size
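qHTS (up to 57 uM final) was run with 24 h compound exposure of reporter cells at 37 °C. Each well was multiplexed: SteadyGlo luminescence measured ATXN2-luciferase expression after a fluorogenic Gly-Phe-AFC viability readout (25 uM final).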
S2 tox: cell viability loss in ATXN counter-screen. S2 cells (HEK-293 line with an ATXN2-luciferase reporter) viability, CellTiter-Fluor protease fluorescence, 24 h. Potency, µM (titrated, usually from 56.7 µM), actives largely listed as cytotoxic. 0.49% of 400,000 active. AID 651635; note: nearly all actives have a fitted effect of over 40% in size
* hit, by the source's call. Compounds with a hit are over-represented: about 5.9% of the library has one in this group of screens. Calls come from the whole dose curve; as a rule, active = well fitted curve in the direction sought with a large enough effect; inconclusive = small, poorly fitted or top-dose-only effect, or another doubt; inactive = no such curve, though single readings can be large; an effect the other way counts as inactive or inconclusive. Potency is the fitted concentration of half-maximal effect.

What do the screens show for `CCc1ccc(NC(=O)Cn2c(=O)c3cc(Cl)ccc3n3nncc23)cc1`?
KB-V1 cytotox: inactive; TGFb SMAD3 inh: 6%; HepG2 tox: 6%; KB-3-1 tox: inactive; ATXN2 expr inh: -9%; S2 tox: inactive

What do the screens show for `COC(=O)CN(c1cc(Cl)ccc1OC)S(=O)(=O)c1ccc(OC)c(OC)c1`?
KB-V1 cytotox: 2.3µM*; TGFb SMAD3 inh: 3%; HepG2 tox: -2%; KB-3-1 tox: inactive; ATXN2 expr inh: -5%; S2 tox: inactive

Results for Cc1ccccc1N/C(SCc1ccc(Cl)cc1)=C(/C#N)C(=O)NCc1ccco1 ?
KB-V1 cytotox: 12µM*; TGFb SMAD3 inh: -4%; HepG2 tox: 3%; KB-3-1 tox: inconclusive; ATXN2 expr inh: inconclusive; S2 tox: inactive

Results for CCOc1ccc(S(=O)(=O)NCC(c2cccs2)S(=O)(=O)c2ccc(C)cc2)cc1 (stereo not given) ?
TGFb SMAD3 inh: 5µM*; HepG2 tox: -36%

How did CC(C)Cn1c(=O)c(C(=O)N/N=C/c2cccc(F)c2)c(O)c2ccccc21 do in these assays?
KB-V1 cytotox: 2.9µM*; TGFb SMAD3 inh: -18%; HepG2 tox: -6%; KB-3-1 tox: 12µM*; ATXN2 expr inh: -3%; S2 tox: inactive

How did Cc1cc(NCc2ccccc2Cl)n2cnnc2n1 do in these assays?
TGFb SMAD3 inh: inconclusive; HepG2 tox: -39%

How did COc1ccc(C(=O)N2CCN(S(=O)(=O)c3ccc(F)cc3)CC2)cc1OC do in these assays?
KB-V1 cytotox: inconclusive; TGFb SMAD3 inh: 12%; HepG2 tox: 3%; KB-3-1 tox: inactive; S2 tox: inconclusive

Results for Cc1cc(=O)oc2cc(OCC3CC(c4ccc(Br)cc4)=NO3)ccc12 (stereo not given) ?
KB-V1 cytotox: 21µM*; TGFb SMAD3 inh: 16%; HepG2 tox: -2%; KB-3-1 tox: inconclusive; ATXN2 expr inh: -6%; S2 tox: inactive

Results for COc1ccc(-c2ccnc(SCC(=O)c3ccc(OC)c(OC)c3)n2)cc1 ?
KB-V1 cytotox: 16µM*; TGFb SMAD3 inh: 6%; HepG2 tox: 0%; KB-3-1 tox: inactive; ATXN2 expr inh: -11%; S2 tox: inactive

What do the screens show for `CCc1ccc(S(=O)(=O)ON2C(=O)c3ccccc3C2=O)cc1`?
KB-V1 cytotox: inactive; TGFb SMAD3 inh: inconclusive; HepG2 tox: -3%; KB-3-1 tox: inactive; ATXN2 expr inh: 30µM*

Results for Cc1cc(Cl)ccc1-c1cc2nc(NCCCN(C)C)n(C)c(=O)c2s1 ?
KB-V1 cytotox: inactive; TGFb SMAD3 inh: inconclusive; HepG2 tox: 14µM*; KB-3-1 tox: inactive; ATXN2 expr inh: 32µM*; S2 tox: inconclusive

What do the screens show for `COc1ccc(OCCSc2nnc(CC(=O)Nc3cccc(Cl)c3Cl)n2C)cc1`?
KB-V1 cytotox: inconclusive; TGFb SMAD3 inh: -4%; HepG2 tox: 0%; KB-3-1 tox: inactive; ATXN2 expr inh: 9%; S2 tox: inactive

What do the screens show for `CN1CCCc2ccccc21`?
KB-V1 cytotox: inactive; TGFb SMAD3 inh: 2%; HepG2 tox: 2%; KB-3-1 tox: inactive

What do the screens show for `COc1cc(OC)c2c(-c3cccc(-c4ccc(CO)cc4)c3)cc(=O)oc2c1`?
KB-V1 cytotox: 2.6µM*; TGFb SMAD3 inh: 5µM*; HepG2 tox: -4%; KB-3-1 tox: inconclusive; ATXN2 expr inh: inconclusive; S2 tox: inactive

What do the screens show for `CC1(C(=O)NS(=O)(=O)c2ccc3c(c2)CCO3)CCN1C(=O)c1ccccc1CCc1ccccc1` (stereo not given)?
KB-V1 cytotox: inactive; TGFb SMAD3 inh: 43%; HepG2 tox: 6%; KB-3-1 tox: inactive; ATXN2 expr inh: 7%; S2 tox: inactive

What do the screens show for `COc1ccc2nc(NC(=O)c3cc(=O)c4cc(C)cc(C)c4o3)sc2c1`?
KB-V1 cytotox: inactive; TGFb SMAD3 inh: 18%; HepG2 tox: 0%; KB-3-1 tox: inactive; ATXN2 expr inh: 1%; S2 tox: inactive

Results for CCn1c(=O)sc2cc(NC(=O)c3cccc(OC)c3)ccc21 ?
KB-V1 cytotox: inactive; TGFb SMAD3 inh: 21%; HepG2 tox: -9%; KB-3-1 tox: inactive; ATXN2 expr inh: 12%; S2 tox: inconclusive

What do the screens show for `Cc1oc(-c2ccc(Cl)cc2)nc1CN1CCCC(C(=O)NCc2ccccn2)C1` (stereo not given)?
KB-V1 cytotox: inactive; TGFb SMAD3 inh: inconclusive; HepG2 tox: -28%; KB-3-1 tox: inactive; ATXN2 expr inh: -9%; S2 tox: inactive

Results for COc1ccccc1C(=O)OCCc1ccccc1 ?
KB-V1 cytotox: inconclusive; TGFb SMAD3 inh: 10%; HepG2 tox: -4%; KB-3-1 tox: inconclusive; ATXN2 expr inh: 41%; S2 tox: inactive

How did Cc1cc(NC(=O)c2cc([N+](=O)[O-])ccc2Cl)no1 do in these assays?
KB-V1 cytotox: inconclusive; TGFb SMAD3 inh: -23%; HepG2 tox: -26%; KB-3-1 tox: inactive; ATXN2 expr inh: -1%; S2 tox: inactive

What do the screens show for `COc1cc(-c2nc(-c3ccccc3)c(-c3ccc(Br)cc3)[nH]2)cc(OC)c1O`?
KB-V1 cytotox: inactive; TGFb SMAD3 inh: 13µM*; HepG2 tox: -70%; KB-3-1 tox: inactive; ATXN2 expr inh: inconclusive; S2 tox: inconclusive

What do the screens show for `Cc1cc(C)c2cc3c(N)c(C(=O)N4CCc5ccccc5C4)sc3nc2c1`?
KB-V1 cytotox: inactive; TGFb SMAD3 inh: 13%; HepG2 tox: -12%; KB-3-1 tox: inactive; ATXN2 expr inh: -20%

What do the screens show for `Cc1ccc(S(=O)(=O)Oc2ccccc2/C=N/NC(N)=S)cc1`?
KB-V1 cytotox: inconclusive; TGFb SMAD3 inh: -18%; HepG2 tox: -53%; KB-3-1 tox: 6.5µM*; ATXN2 expr inh: -21%; S2 tox: inactive

What do the screens show for `CCCCCCN1C[C@H](n2cc(COC(=O)c3ccccc3)nn2)[C@@H](O)C[C@@H]1c1ccc(C)cc1`?
KB-V1 cytotox: inconclusive; TGFb SMAD3 inh: inconclusive; HepG2 tox: 10µM*; KB-3-1 tox: inconclusive; ATXN2 expr inh: inconclusive; S2 tox: inconclusive

Results for Cc1ccc(S(=O)(=O)CCC(=O)Nc2cccc(S(=O)(=O)N3CCCCCC3)c2)cc1 ?
KB-V1 cytotox: 9.2µM*; TGFb SMAD3 inh: inconclusive; HepG2 tox: 0%; KB-3-1 tox: inconclusive; ATXN2 expr inh: -6%; S2 tox: inconclusive

What do the screens show for `Cc1ccc(NS(=O)(=O)c2ccc(NC(=O)C3CCCO3)cc2)cc1` (stereo not given)?
KB-V1 cytotox: 13µM*; TGFb SMAD3 inh: 14%; HepG2 tox: 17%; KB-3-1 tox: inactive; ATXN2 expr inh: -18%; S2 tox: inactive

Source: PubChem BioAssay
